{
  "source": "PubChem BioAssay (NCATS)",
  "note": "Results filed as inconclusive are left out. Unmarked numbers belong to inactive results. The call rests on the fitted dose curve; in most records, active means well fitted activation curve with a large enough effect; inconclusive means small, poorly fitted or top-dose-only effect; inactive means no such curve, though single readings can be large or run the other way.",
  "data": [
    {"target": "D(1A) dopamine receptor (Homo sapiens) (UniProt P21728)", "sequence (P21728 whole entry, looked up)": "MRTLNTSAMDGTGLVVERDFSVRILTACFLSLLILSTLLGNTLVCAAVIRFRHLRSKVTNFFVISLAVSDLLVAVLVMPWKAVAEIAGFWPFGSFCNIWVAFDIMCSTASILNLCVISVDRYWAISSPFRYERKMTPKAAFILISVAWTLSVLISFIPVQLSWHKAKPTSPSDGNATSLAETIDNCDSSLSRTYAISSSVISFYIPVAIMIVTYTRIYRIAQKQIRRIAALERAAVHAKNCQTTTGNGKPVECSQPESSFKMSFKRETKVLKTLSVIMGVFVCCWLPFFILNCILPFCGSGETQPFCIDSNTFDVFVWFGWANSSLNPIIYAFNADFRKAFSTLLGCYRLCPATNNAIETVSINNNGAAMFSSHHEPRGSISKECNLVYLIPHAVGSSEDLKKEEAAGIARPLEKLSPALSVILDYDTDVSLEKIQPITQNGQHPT", "experiment": "HTS Assay for Allosteric Agonists of the Human D1 Dopamine Receptor: Primary Screen for Potentiators (AID 488982); further: 0% is about no effect", "conditions": "HEK293 T-REx D1 inducible cells, calcium flux, kinetic fluorescence; series mostly up to 8.37 µM; activity, positive = potentiation: at the top concentration", "text": "Dopamine receptors (DARs) are involved in the etiology and/or therapy of a number of neuropsychiatric and endocrine disorders. For instance, all receptor-based antiparkinsonian drugs work via stimulating the […] DAR subtype whereas all FDA-approved antipsychotic agents are antagonists of this receptor. […] There are three different types of allosteric modulators that we are seeking, two of which will stimulate or augment receptor signaling, allosteric agonists and potentiators, while the third, allosteric antagonists, will attenuate receptor signaling. The present primary screening assay measures compound agonism by tracking calcium flux in a […], inducible Hek293 Trex D1 cell line.\nFreshly passaged cells are plated in 1536 well black, clear bottom plates at a density of 4000 cells/well in 3 ul of complete media containing 1x tetracycline inducer. After an overnight incubation at 30 C in 5% CO2, cells are loaded with 2 ul of the no wash Calcium Assay Kit (ABD Bioquest) and incubated at room temperature for 30 to 90 minutes. A 10 cycle (1 second/cycle) baseline measurement is taken and then the FDSS online 1536 pintool delivers 23 nl of compound library (as well as dopamine controls) to the plate. The plate is measured for kinetically at 1 cycle/sec for 180 seconds and is considered to be the agonist portion of the assay (eg, compounds which activate a positive calcium response during this portion are flagged as potential agonists). Following the 180 second read, 1 ul of an EC20 of dopamine is delivered by an onboard pipette head. Measurements are taken kinetically for an additional 180 seconds.", "units": {"activity, positive = potentiation": "%"}, "values": [
      {"smiles": "CCN(CC)CCNC(=O)c1ccc(NS(C)(=O)=O)cc1", "activity, positive = potentiation": -6.03},
      {"smiles": "Cn1cnc2c(NCc3ccccc3)nc(NCCO)nc21", "activity, positive = potentiation": -45.6},
      {"smiles": "C[N+](C)(C)CCO", "activity, positive = potentiation": 17.7},
      {"smiles": "O=C1NC(=O)/C(=C/c2ccc3c(c2)OC(F)(F)O3)S1", "activity, positive = potentiation": 2.89},
      {"smiles": "Cc1nn(-c2ccccc2)c(C)c1/C=N/N1CCN(Cc2ccccc2)CC1", "activity, positive = potentiation": -44.9},
      {"smiles": "Nc1ncnc2n[nH]c(Nc3ccc(F)cc3)c12", "activity, positive = potentiation": -16.3},
      {"smiles": "N[C@@H](Cn1ccc(=O)c(O)c1)C(=O)O", "activity, positive = potentiation": 9.56},
      {"smiles": "COc1ccccc1N1CCN(CCN2C(=O)CC3(CCCC3)CC2=O)CC1", "activity, positive = potentiation": 17.4},
      {"smiles": "CN(C)c1cc2c(Nc3ccc4c(cnn4Cc4ccccc4)c3)ncnc2cn1", "activity, positive = potentiation": -14},
      {"smiles": "NC(N)=NCCCCN=C(N)N", "activity, positive = potentiation": 33.4},
      {"smiles": "CC(C)N(CCC(=O)c1ccc2ccccc2c1)Cc1ccccc1", "activity, positive = potentiation": -14.9},
      {"smiles": "Brc1ccc([C@H]2CN3CCSC3=N2)cc1", "activity, positive = potentiation": 14},
      {"smiles": "COc1cccc2c1[C@@H]1CN(CCCCn3c(=O)[nH]c4c(sc5ncc(-c6ccccc6)nc54)c3=O)C[C@@H]1CO2", "activity, positive = potentiation": -26.8},
      {"smiles": "O=C1NC(c2cccc([N+](=O)[O-])c2)=CCN1c1ccccc1O", "activity, positive = potentiation": 24.6},
      {"smiles": "COC(=O)C1=CO[C@@H](O)[C@@H]2C(CO)=CC[C@H]12", "activity, positive = potentiation": 17.5}
    ]}
  ]
}
